These results are taken from PubChem BioAssay (Tox21).

Records with an inconclusive call do not appear. Activity calls are given as the source filed them. Calls follow the shape of the dose curve; as a rule, active = well fitted cell-killing curve with a large enough effect in the repeat runs; inconclusive = weak or mixed curves, or effect the other way; inactive = flat fitted curve, though single readings scatter.
% is scaled to controls: 0 for no effect and ±100 for the full control effect.

The assay in a line: qHTS RealTime-Glo MT Cell Viability Assay in HEK293 cells - 8 hour (AID 1224887). Also: top concentration of the series differs between compounds; nearly all actives have a fitted effect of over 50% in size. The conditions noted are these: RealTime-Glo luminescence; series mostly up to 76.8 µM; activity change, negative = cytotoxicity: at the top concentration. From the text: U.S. Tox21 Program National Center for Advancing Translational Sciences [NCATS] NIH Chemical Genomics Center [NCGC] U.S. Environmental Protection Agency [EPA] National Institutes of Environmental Health Sciences [NIEHS] National Toxicology Program [NTP] U.S. Food and Drug Administration [FDA] Tox21 Assay Overview: Measure of cell viability is critical in the cell-base assay. Analysis of cell viability is necessary for the characterization of cell responses to cytotoxic drugs and environmental stress. A RealTime-Glo MT Cell Viability Assay to monitor cell viability in real time of continues cell culture during 40 hours of compound treatment was used to screen Tox21 10K library compounds in Hek293 cells. The RealTime-Glo MT Cell Viability Assay is a nonlytic, homogeneous, bioluminescent method to measure cell viability in real time using a simple, plate-based method. The assay involves adding NanoLuc luciferase and a cell-permeant prosubstrate to cells in culture. Viable cells reduce the proprietary prosubstrate to generate a substrate for NanoLuc luciferase. This substrate diffuses from cells into the surrounding culture medium, where it is rapidly used by the NanoLuc Enzyme to produce a luminescent signal. The signal correlates with the number of viable cells, making the assay well suited for cytotoxicity studies.
Tox21 Assay Protocol Summary: The mixture of Hek293 cell suspension and reagents were dispensed at 600cells/6 ul/well in 1536-well tissue culture treated black solid bottom plates using a Multidrop dispenser. After the assay plates were incubated at a 37 C/5% CO2 incubator for 5 hours, 23 nL of compounds dissolved in DMSO, positive and negative controls was transferred to the assay plate by a pintool work station. The plates were incubated at 37 C for 40 hours. The luminescence intensity were measured at 0h, 8h, 16h, 24h, 32h and 40h time points using ViewLux plate reader during compound treatment.
On the technique in general: In qHTS, concentration-response curves come from the screen itself.
For `CN(C)CCN(C)CCO`, the “activity change, negative = cytotoxicity” value was 3.61% (inactive).

Consider `CC(=O)OC1CCCCC1C(C)(C)C` (stereo not given), for which the “activity change, negative = cytotoxicity” value was -2.68% (inactive).

`CCC[C@@H]1C[C@@H](C(=O)N[C@@H]([C@H]2O[C@H](SC)[C@H](O)[C@@H](O)[C@H]2O)[C@@H](C)O)N(C)C1`: the “activity change, negative = cytotoxicity” value is 1.49% [at 35.3 µM] (inactive).

With `O=C(CN1CCNCC1)NC1CCCCC1`, the “activity change, negative = cytotoxicity” value was -1.07% [at 35.3 µM] (inactive).

As for `C/C(=C1\CCOC(=O)S1)N(C=O)Cc1cnc(C)nc1N`, the “activity change, negative = cytotoxicity” value is 11.6% [at 35.3 µM] (inactive).

Turning to `CC1OCCC1=O` (stereo not given), the “activity change, negative = cytotoxicity” value is 1.66% (inactive).

With `Cn1c(=O)c2c(ncn2CCO)n(C)c1=O`, the “activity change, negative = cytotoxicity” value was 4.53% [at 35.3 µM] (inactive).

For `CC1CCc2c(N3CCC(O)CC3)c(F)cc3c(=O)c(C(=O)O)cn1c23` (stereo not given), the “activity change, negative = cytotoxicity” value was -16.6% [at 35.3 µM] (inactive).

As to `CC(N)CCCC(C)(C)O` (stereo not given), the “activity change, negative = cytotoxicity” value is 6.59% [at 35.3 µM] (inactive).

Turning to `CN1CCOC(c2ccccc2)c2ccccc2C1` (stereo not given), the “activity change, negative = cytotoxicity” value is 2.35% [at 35.3 µM] (inactive).

As for `CC/C(C)=N\O[Si](C)(O/N=C(\C)CC)O/N=C(\C)CC`, the “activity change, negative = cytotoxicity” value is -0.269% (inactive).

As for `CO/N=C(/C(=O)N[C@@H]1C(=O)N2C(C(=O)[O-])=C(C[n+]3ccn4ncccc43)CS[C@H]12)c1nsc(N)n1`, the “activity change, negative = cytotoxicity” value was 10.8% [at 35.3 µM] (inactive).

In the case of `CCc1occc(=O)c1O`, the “activity change, negative = cytotoxicity” value was 0.677% (inactive).

On to `ONc1ccccc1`, for which the “activity change, negative = cytotoxicity” value was -18.7% (inactive).

For the compound `O=C1c2ccccc2C(=O)c2cc(Cl)ccc21`, the activity change, negative = cytotoxicity is 6.4% [at 6.97 µM] (inactive).

Take `C[C@]12CCC(=O)C=C1CC[C@H]1[C@@H]3CC[C@](O)(C(=O)CO)[C@@]3(C)C[C@H](O)[C@@]12F`: the “activity change, negative = cytotoxicity” value is -17.7% [at 35.3 µM] (inactive).

Turning to `CCCCCCCCCCCCCCCCCCOCCO`, the activity change, negative = cytotoxicity was 1.44% [at 15.8 µM] (inactive).

`OC1OCCOC1O` (stereo not given): the “activity change, negative = cytotoxicity” value was 15.8% (inactive).

For `CC(=O)C(C)O` (stereo not given), the “activity change, negative = cytotoxicity” value was 16.9% (inactive).

Regarding `C=CCCCC`, the “activity change, negative = cytotoxicity” value was 7.72% (inactive).

Regarding `Cc1ccc(N)cc1S(=O)(=O)O`, the “activity change, negative = cytotoxicity” value was -3.88% (inactive).

`Cc1cc(C)c(C(=O)O)c(C)c1`: the “activity change, negative = cytotoxicity” value was 3.71% (inactive).

As to `Cc1ncc([N+](=O)[O-])n1CC(C)O` (stereo not given), the “activity change, negative = cytotoxicity” value was 0.651% [at 35.3 µM] (inactive).

As to `CCCC(=O)OC/C=C(\C)CCC=C(C)C`, the “activity change, negative = cytotoxicity” value is 5.81% (inactive).

For the compound `CCC(C)OC(C)CC` (stereo not given), the “activity change, negative = cytotoxicity” value was -4.11% (inactive).

As for `NCC1(Cc2noc(=O)[nH]2)CCCCC1`, the “activity change, negative = cytotoxicity” value was 7.99% (inactive).

Take `CC(CO)(CO)CO`: the “activity change, negative = cytotoxicity” value is -1.46% (inactive).

Consider `CC(C)COC(=O)c1ccccc1`, for which the “activity change, negative = cytotoxicity” value was -1.29% (inactive).

As to `OC1(c2ccc(Cl)cc2)CCNCC1`, the “activity change, negative = cytotoxicity” value was 9.63% [at 35.3 µM] (inactive).

Consider `CCO`, for which the “activity change, negative = cytotoxicity” value is -1.5% (inactive).

In the case of `CCOc1cccc(N)c1`, the “activity change, negative = cytotoxicity” value was 2.61% (inactive).

For `CCCCOC(=O)[C@H](C)O`, the “activity change, negative = cytotoxicity” value was 4.44% (inactive).

As to `c1ccc2cnccc2c1`, the “activity change, negative = cytotoxicity” value was 2.4% (inactive).

Consider `CC(=O)C1C(=O)C=C(C)OC1=O` (stereo not given), for which the “activity change, negative = cytotoxicity” value is 4.07% (inactive).

On to `CC1=C(C(=O)O)N2C(=O)[C@@H](NC(=O)[C@H](N)c3ccccc3)[C@H]2SC1`, for which the “activity change, negative = cytotoxicity” value is 0.208% [at 35.3 µM] (inactive).

As for `COc1cc(/C=C/C(N)=O)cc(OC)c1OC`, the “activity change, negative = cytotoxicity” value is -0.552% [at 35.3 µM] (inactive).

As for `C[Si]1(C)O[Si](C)(C)O[Si](C)(C)O[Si](C)(C)O[Si](C)(C)O1`, the “activity change, negative = cytotoxicity” value was 7.48% (inactive).

In the case of `CCC(C)C(=O)OCCc1ccccc1` (stereo not given), the “activity change, negative = cytotoxicity” value is 1.27% (inactive).

Regarding `CC1c2ccccc2CN1NC(=O)c1ccc(Cl)c(S(N)(=O)=O)c1` (stereo not given), the “activity change, negative = cytotoxicity” value was -8.18% [at 35.3 µM] (inactive).

Regarding `CC(=O)Nc1ccc(OC(=O)c2ccccc2OC(C)=O)cc1`, the “activity change, negative = cytotoxicity” value was 2.54% [at 35.3 µM] (inactive).
